Experimental data taken from ChEMBL document CHEMBL3433997, “St. Jude Leishmania screening dataset” (2016).

Legend:
Assay type in all cases: functional
[1] = biological target: Solute carrier family 2, facilitated glucose transporter member 1 (Homo sapiens) (UniProt P11166); assay: ST_JUDE_LEISH: Cytotoxicity at 2uM final concentration against transgenic Leishmania Mexicana promastigotes LmGLUT1 that are glucose transport deficient and complemented with the human glucose transporter GLUT1. Activity is measured by DNA content using SYBR green in vitro
Chain of Solute carrier family 2, facilitated glucose transporter member 1 (Homo sapiens) (P11166 whole entry): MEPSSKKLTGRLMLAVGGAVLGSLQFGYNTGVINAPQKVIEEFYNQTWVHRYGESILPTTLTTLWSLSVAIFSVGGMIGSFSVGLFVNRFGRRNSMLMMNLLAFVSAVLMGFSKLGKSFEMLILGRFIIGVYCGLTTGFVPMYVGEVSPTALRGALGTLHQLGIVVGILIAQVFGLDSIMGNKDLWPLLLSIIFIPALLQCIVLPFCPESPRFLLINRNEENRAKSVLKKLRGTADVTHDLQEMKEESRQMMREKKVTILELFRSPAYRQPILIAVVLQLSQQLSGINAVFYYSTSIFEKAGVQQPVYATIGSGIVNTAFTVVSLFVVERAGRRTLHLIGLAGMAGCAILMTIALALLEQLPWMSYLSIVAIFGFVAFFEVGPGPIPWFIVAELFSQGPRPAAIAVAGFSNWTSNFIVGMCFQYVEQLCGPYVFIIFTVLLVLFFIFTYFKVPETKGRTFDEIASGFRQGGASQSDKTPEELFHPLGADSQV

[2] = biological target: Hexose transporter 1 (Plasmodium falciparum) (UniProt O97467); assay: ST_JUDE_LEISH: Cytotoxicity at 2uM final concentration against transgenic Leishmania Mexicana promastigotes LmPfHT that are glucose transport deficient and complemented with the Plasmodium falciparum hexose transporter. Activity is measured by DNA content using SYBR green in vitro
[3] = biological target: Glucose transporter (Leishmania mexicana) (UniProt O61059); assay: ST_JUDE_LEISH: Cytotoxicity at 2uM final concentration against transgenic Leishmania Mexicana promastigotes LmGT2 that are glucose transport deficient and complemented with the L. Mexicana glucose transporter 2. Activity is measured by DNA content using SYBR green in vitro

Compound	inhibition [1]	inhibition [2]	inhibition [3]
COc1cccc(NC(=O)[C@H](C)n2c(=O)[nH]c3ccccc3c2=O)c1	10.9%	14.1%	7.45%
O=C(Nc1ccc(C(F)(F)F)cc1)NC1CCN(c2ccnc3ccccc23)C1 (stereo unspecified)	8.02%	7.55%	7.55%
O=C(CSc1nnc(-c2ccccc2Br)[nH]1)c1c[nH]c2ccccc12	-0.5%	-0.7%	1.98%
COc1cc2nc(NCCn3ccnc3C)nc(NCCc3ccccc3)c2cc1OC	1.91%	1.02%	2.18%
O=C(Nc1c(F)cccc1F)c1cccc(-c2nn3ccccc3c2-c2ccnc(Nc3cccc(-c4cnco4)c3)n2)c1	12.2%	4.66%	1.5%
COc1ccccc1/C=C/C(=O)NCCC1CCN(CCCCCNC(=O)/C=C/c2ccc(Cl)c(Cl)c2)CC1	16.2%	13%	12.2%
CCC(CC)(Cc1ccccc1)NC(=O)[C@H](CC(C)C)Nc1ccc(C#N)c2ccccc12	13.3%	10.4%	10.7%
N=C(N)Nc1ccc(OCCCCCOc2ccc(NC(=N)N)cc2Br)c(Br)c1	4.63%	1.79%	0.79%
OC(CNCc1ccccc1Oc1ccccc1)c1cc(Br)cs1 (stereo unspecified)	4.37%	3.03%	3.26%
CCn1c(Sc2ccc(C#N)c([N+](=O)[O-])c2)nnc1-c1cccc(Cl)c1	16.9%	14.9%	11.8%
Cc1cccc2c3c([nH]c12)C1(CCN(CCc2ccccc2)CC1)NC(C(=O)NCc1ccccc1)C3 (stereo unspecified)	4.58%	5.51%	0.71%
COc1ccc(-n2ncc(C(=O)N3CCC4(C3)C(=O)N(c3ccccc3)c3ccccc34)c2C)cc1 (stereo unspecified)	1.9%	2.74%	0.94%
